Compounds with a hit are over-represented: about 6.1% of the library has one in this group of screens.
D1 ag = human D1 receptor agonism; P21728; HEK293 T-REx D1 cells, calcium flux, agonist mode; activation, % at 2 µM; actives 1% (n = 360,000); AID 504660; in the data active = activation above about 30%; also: 0% is about no effect
Target sequence (P21728 whole entry, looked up): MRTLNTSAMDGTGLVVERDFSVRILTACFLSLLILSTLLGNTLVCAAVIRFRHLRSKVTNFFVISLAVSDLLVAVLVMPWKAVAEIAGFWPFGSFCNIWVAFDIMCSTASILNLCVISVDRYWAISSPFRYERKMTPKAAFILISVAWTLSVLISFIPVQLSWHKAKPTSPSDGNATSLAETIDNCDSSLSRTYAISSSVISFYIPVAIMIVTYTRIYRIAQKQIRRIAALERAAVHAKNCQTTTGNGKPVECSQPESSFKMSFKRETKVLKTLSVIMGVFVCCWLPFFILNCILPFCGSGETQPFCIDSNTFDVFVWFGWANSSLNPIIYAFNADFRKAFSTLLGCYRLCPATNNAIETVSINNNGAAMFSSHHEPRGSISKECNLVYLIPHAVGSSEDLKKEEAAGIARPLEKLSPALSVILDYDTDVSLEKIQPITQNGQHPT
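Tetracycline-induced HEK293 TREx D1 cells, force-coupled to calcium signalling, were dye-loaded with a no-wash calcium kit. Compound was pin-added after a 10 s baseline. Fluorescence was read kinetically at 1 cycle/s for 180 s, with calcium rises flagged as agonism.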
D1 antag = blocks dopamine activation of the human D1 receptor; P21728; HEK293 TREx D1 cells, calcium flux, dopamine EC80; active compounds read low; activity change, negative = inhibition, % at 10 µM; actives 3.2% (n = 360,000); in the data active = activity change below about -30%; also: % is scaled to controls: 0 for no effect and ±100 for the full control effect
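Tetracycline-induced HEK293 T-REx cells with force-coupled D1 receptor were loaded with a no-wash calcium dye. Compound was added after a 10 s baseline and read kinetically for 180 s; EC80 dopamine was then added and calcium flux followed another 180 s.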
D1 PAM = enhances dopamine response at the human D1 receptor | P21728 | potentiation, % at 10 µM | HEK293 TREx D1 cells, calcium flux, dopamine EC20 potentiation | AID 504651 | actives 0.036% (n = 360,000); in the data active = potentiation above about 30%; also: 0% is about no effect
D3 antag = antagonists of human D3 dopamine receptor; P35462; D3R cells, DiscoveRx beta-arrestin luminescence, antagonist mode; active compounds read low; max response, negative = inhibition, %; actives 2.5% (n = 360,000); AID 652054; in the data active = max response below about -50%; also: % is scaled to controls: 0 for no effect and ±100 for the full control effect
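Cells expressing the human receptor were seeded at 1500 cells/well, incubated overnight at 37 degrees C in 5% CO2, then exposed to library compounds with dopamine controls for 90 minutes at 37 degrees C before luminescent detection.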
DRD3 agonist = D3 dopamine receptor (human) agonism. P35462. D3R DiscoveRx beta-arrestin cells, luminescence, 90 min. max activation, %. actives 0.58% (n = 410,000). AID 652048; in the data active = max activation above about 30%; also: 0% is about no effect
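Agonist-mode cell screen: cells plated at 1500/well and incubated overnight at 37 °C, then exposed to library compounds for 90 min at 37 °C. Detection reagent was added for 30–60 min at room temperature, and luminescence was read.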
* hit, by the source's call; u = inconclusive; x = no result shown.

SMILES | D1 ag | D1 antag | D1 PAM | D3 antag | DRD3 agonist
O=C(NCCc1ccccc1)c1ccccc1F | 4 | -36* | -6 | 3 | 3
CCc1ccc2oc(-c3cccc(N)c3)nc2c1 | 0 | 18 | 5 | -52* | -4
COc1ccc(CCn2c(=N)c(C(=O)NC3CCCC3)cc3c(=O)n4ccccc4nc32)cc1OC | 1 | 8 | -2 | 9 | -2
O=C(C[C@H]1C/C=C\C[C@H](NC(=O)OCC2c3ccccc3-c3ccccc32)C(=O)OC[C@H](Cc2ccccc2)NC1=O)N[C@H](CO)Cc1ccccc1 | x | x | x | -51* | -19
CN(CC(=O)NCc1ccccc1)CC(=O)Nc1ccc(Cl)c(C(F)(F)F)c1 | 64* | 13 | x | 6 | 6
Cc1ccc(-c2csc3nc[nH]c(=O)c23)cc1C | 3 | -10 | -5 | 3 | 3
CN(C)c1ccc(NC(=O)Nc2ccc3snnc3c2)cc1 | 16 | -48* | -7 | u | -6
Fc1ccccc1CNc1nc(-c2cccnc2)nc2ccccc12 | 1 | -60* | x | 1 | -6
O=C1CC(c2ccc(Cl)cc2)c2cc3c(cc2N1)OCCO3 (centres undefined) | 17 | 8 | -1 | x | -2
COc1ccc(N(CC(=O)NCc2ccco2)S(C)(=O)=O)cc1OC | 1 | -1 | -3 | 12 | 17
COc1cccc(/C=C/c2ccc3cccc(O)c3n2)c1OC | 6 | 5 | 0 | -160* | -20
Cc1c(C(=O)NN2CCN(C)CC2)cccc1[N+](=O)[O-] | x | x | x | 9 | 7
CCN[C@@H]1C[C@H](N)[C@@H](OC2OC(CN)=CCC2N)[C@H](O)[C@H]1O[C@H]1OC[C@](C)(O)[C@H](NC)[C@H]1O (some centres undefined) | x | x | x | x | 49*
CCC(C)(C)NC(=O)/C=C/c1cccs1 | 2 | -14 | -1 | -1 | -6
O=C(COC(=O)c1ccc(N2CCCC2=O)cc1)Nc1ccccc1 | 4 | 8 | 6 | -15 | -2
COc1ccc2nc(Sc3c([N+](=O)[O-])nc(C)n3Cc3ccccc3)[nH]c2c1 | 0 | 7 | 6 | -75* | -10
CCCCN(C=O)c1c(CC)nc2c(OCCn3cccc3)cccn12 | x | x | x | -82* | -13
O=C(O)c1ccc(-n2nc(-c3ccccc3O)nc2-c2ccccc2O)cc1 | x | x | x | x | 2
CN(C)CC/C=C1/c2cc(F)ccc2Sc2ccc(Cl)cc21 | x | x | x | -84* | -14
Cc1cc(C)cc(Cn2cc(CN3CC(N4CCSCC4)CS3(=O)=O)nn2)c1 (centres undefined) | x | x | x | -54* | -1
CC(C)(CN1CCN(Cc2ccccc2)CC1)NS(=O)(=O)c1ccccc1 | 4 | -26 | -7 | -52* | -20
C/C(CC(=O)Nc1ccccn1)=N\NC(=O)c1cnccn1 | 3 | 6 | -4 | 0 | 0
CCCCCCc1cc2cc(-c3nnc(-c4ccccc4O)o3)c(=O)oc2cc1O | 356* | 2 | 0 | 45 | 15
COc1ccc(C2c3ccc(O)cc3Oc3ncn4nc(-c5ccco5)nc4c32)cc1OC (centres undefined) | 5 | -1 | 0 | 14 | 5
O=C(CN1C(=O)C(=O)N(CCC2=CCCCC2)C1=O)c1c[nH]c2ccccc12 | x | x | x | -52* | 2
SMILES | D1 ag | D1 antag | D1 PAM | D3 antag | DRD3 agonist
Cc1ccccc1NC1=C(Cl)C(=O)N(C2CCCCC2)C1=O | 6 | 10 | 3 | -20 | -8
O=C(NC1CC(=O)N(c2ccc(Cl)cc2)C1)c1ccc(S(=O)(=O)N2CCOCC2)cc1 (centres undefined) | 0 | x | -2 | x | 5
CCCCC(=O)Nc1cc2nn(-c3ccc(OCC)cc3)nc2cc1C | 5 | 6 | 5 | x | 7
CCOC(=O)C1(C)C=C(Nc2ccc(C)cc2)C(=O)N1c1ccc(C)cc1 (centres undefined) | 1 | 0 | -3 | 4 | 4
O=C(C[n+]1cc(-c2ccc(Br)cc2)n2c1CCCCC2)c1ccccc1 | 0 | 10 | 8 | -24 | -13
CCC(Cc1ccccc1)NC(=O)c1ccc2nc(N3CCC(C)CC3)sc2c1 (centres undefined) | -1 | 0 | -3 | x | 2
CC(C)OC(=O)CSc1nnc(-c2ccncc2)n1N | 2 | -4 | -2 | 7 | -5
COc1cccc(N2CC(C(=O)Nc3ccc(F)cc3)CC2=O)c1 (centres undefined) | 10 | 3 | -4 | -2 | -4
CCC(=O)OCc1cc(=O)n2nc(C3CC3)sc2n1 | 3 | 1 | 9 | x | -17
CCOC(=O)/C=C/C(=O)OCC(=O)Nc1ccc([N+](=O)[O-])cc1 | 9 | -33* | -6 | -1 | 4
O=C(COC(=O)Cc1ccc(F)cc1)NCc1ccco1 | 1 | -1 | -1 | 2 | 2
Cc1cccn2c(=O)c3cc(C(=O)NCCc4ccccc4)c(=N)n(Cc4ccco4)c3nc12 | -3 | -10 | -2 | -100* | -16
Cc1ccccc1NC(=O)OCc1ccccc1 | 2 | 4 | 5 | 7 | 61*
COc1ccc(NC2=Nc3cccc4cccc2c34)cc1 | 10 | -7 | -7 | -25 | -15
O=C(NC1CCN(Cc2ccccc2)C1)c1cc(S(=O)(=O)N2CCOCC2)ccc1Cl (centres undefined) | 2 | -30* | -12 | -20 | -4
O=C(O)C1CC(=O)N(CCc2ccc(F)cc2)C1 (centres undefined) | 1 | 10 | -1 | 13 | 3
S=C(N/N=C/c1cccc2ccccc12)Nc1cccc(Cl)c1 | 4 | 8 | -2 | -54* | -12
CCCCCCc1cc2cc(-c3nnc(-c4ccccc4OC)o3)c(=O)oc2cc1O | 303* | -9 | -9 | 72 | 37*
COc1cc(NC(=O)c2ccco2)c(OC)cc1NC(=O)CSc1ncc(-c2ccc(F)cc2)[nH]1 | 4 | -9 | 0 | 41 | 31*
Cc1cc(=O)n2nc(N3CCCC(C(=O)NCCCN4CCc5ccccc5C4)C3)sc2n1 (centres undefined) | 5 | -32* | -3 | -86* | -17
COc1ccc(C(C#N)(CCC#N)CCC#N)cc1OC | 0 | -3 | -10 | -22 | -1
COc1ccc(Br)cc1S(=O)(=O)NCc1ccccc1 | 1 | -4 | 1 | 4 | 4
CC1C(=O)N2CCCc3cc(S(=O)(=O)Nc4ccc(Br)cc4F)cc1c32 (centres undefined) | 0 | -30* | -2 | x | 16
CC1=C(CO)C(=O)OC([C@@H](C)C2CC[C@H]3C4C[C@H]5O[C@]56[C@@H](O)C=CC(=O)[C@]6(C)C4CC[C@]23C)C1 (some centres undefined) | 1 | -21 | -2 | -136* | -67
Cc1cc2c(s1)c1cnn(Cc3c(Cl)cccc3Br)c(=O)c1n2C | 0 | 20 | 5 | x | x

Bioassay records from PubChem.
